# ± gives the standard deviation.
# Tested on: MILI (PIWIL2) piRISC loaded with L1MC piRNA (26 nt)
# Assay: pre-steady-state target cleavage rate (min^-1); guide: L1MC piRNA 5'p-UAACUAAAUACUAUGCAAGCUGUAGG; MIWI and MILI are mouse PIWI proteins and EfPiwi is from a freshwater sponge; tags in brackets are library labels; higher = faster piRNA-guided slicing of the target
# Settings: auxiliary factor: 500 nM mouse GTSF1
# Method in brief: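 Active affinity-purified piRISC carrying one synthetic guide (1 nM) was mixed with a transcribed, DNA-blocked target RNA library […] in HEPES–potassium acetate buffer at 33 °C for 0–8 or 0–960 min, with or without 500 nM GTSF1 partner protein. Uncleaved targets were then sequenced and normalised to depth and to weakly complementary targets. Three trials were pooled, and k3 was capped at 0.0001 min^-1. A burst-and-steady-state fit was applied to obtain the pre-steady-state cleavage rate.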
# 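Note: 1 nM active piRISC with 0.1 nM target library at 33 °C single turnover.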
row,Sequence,pre-steady-state target cleavage rate
1,UCCUCCUACAGCUUGCAUUGUAUUUAGUAA,0.182 ± 0.02
2,UCCUCCUACAGCUUGCAUAGUAUUCUAGUUA,0.316 ± 0.039
3,UCCUGGAUGAGCAUGCAAAGUAUUUAGUUA,0.056 ± 0.011
4,UCCUGGAACUGGUUGCAUAGUAUUUAGUUA,0.202 ± 0.018
5,UCCUGGAUGAGCUUGCAUAGUUUUUAGUUA,0.0248 ± 0.0073
6,UCCUGGAACAGCUAGCUUAGUAUUUAGUUA,0.186 ± 0.015
7,UCCUGGAUCAGCUUGCGUAGUAUUUAGUUA,0.192 ± 0.017
8,UCCUCCUACAGCUUGCAUAGAUAUUUAGUUA,0.0178 ± 0.0058
9,UCCUGGAUGAGCUUGGAUAGUAAUUAGUUA,0.1 ± 0.02
10,UCCUGGAACAGUUGCAUAGUAUUUAGUUA,0.2 ± 0.014
11,UCCUGCUCAGCUUGCAUAGUAUUUAGUUA,0.278 ± 0.014
12,UCCUGGUACUGCUAGCAUAGUAUUUAGUUA,0.174 ± 0.02
13,UCCUGGAUGUCCUUGCAUAGUAUUUAGUUC [g2:g19:cont:t1C],0.0893 ± 0.011
14,UCCUGGAUCAGCUGGCAUAGUAUUUAGUUA,0.253 ± 0.023
15,UCCUGGAACAGCUUGCGUAGUAUUUAGUUA,0.277 ± 0.016
16,UCCUGGAACAGCUUGCAUUGUAUUUAGUUA,0.18 ± 0.014
